Most compounds without a hit are left out; they make up all but 8.1% or so of the library.
MCF10A rerep: DNA re-replication induction in MCF 10a cells; MCF 10A DNA re-replication, Hoechst nuclear intensity, 48 h; Potency, µM (highest dose often 46.1 µM), inactives show at the top dose activity, positive = re-replication, most hits filed as activators; actives 2.9% (n = 350,000); also: % of control where 0% means no effect; nearly all actives have a fitted effect of over 50% in size
KB-V1 cytotox: KB-V1 MDR subline cytotoxicity | Potency, µM (doses to about 46.1 µM), usual class: cytotoxic | KB-V1 MDR cells viability, CellTiter-Glo, 72 h | actives 3.4% (n = 400,000) | AID 1347076; also: % is scaled to controls: 0 for no effect and ±100 for the full control effect; nearly all actives have a fitted effect of over 60% in size
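Luminescent ATP read-out (CellTiter-Glo, 10 min) measures survival of drug-selected KB-V1 MDR cells after 72 h, 37 degrees C compound exposure. Medium: phenol-red-free DMEM, 10% FBS. Values from fitted concentration-response curves.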
KB-3-1 tox: KB-3-1 parental cell cytotoxicity; KB-3-1 viability, CellTiter-Glo ATP luminescence, 72 h; Potency, µM (series often up to 46.1 µM), hits mostly cytotoxic; actives 1.4% (n = 400,000); also: % is scaled to controls: 0 for no effect and ±100 for the full control effect; nearly all actives have a fitted effect of over 60% in size
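Using CellTiter-Glo luminescence, growth of non-resistant KB-3-1 adenocarcinoma cells is assessed 72 h after pin-tool compound addition at 37 °C. Normalized responses across the concentration series yield fitted curves.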
ELG1 DNA repair: blocks ELG1-dependent DNA repair in HEK293T cells; HEK293T ELG1-luciferase reporter, luminescence, 16 h; DNA damage induced by 5-fluorouridine; AID 504467; Potency, µM (titrated, usually from 46.1 µM), inactives show at the highest dose activity change, negative = inhibition, actives largely listed as inhibitors; actives 2.3% (n = 330,000); also: % is scaled to controls: 0 for no effect and ±100 for the full control effect; nearly all actives have a fitted effect of over 55% in size
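Quantitative HTS, concentration-response format. 2,000 cells/well co-treated with 5-fluorouridine and compound, 16 hr in 5% CO2 at 37 °C; ONE-Glo luminescence read after 30 min.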
SW480 rerep: induces DNA re-replication in SW480 colon adenocarcinoma cells; Potency, µM (titrated, usually from 46.1 µM), inactives show at the highest dose re-replication activation, hits mostly activators; SW480 DNA re-replication, Hoechst DNA content imaging, 48 h; actives 1.8% (n = 340,000); also: % of control where 0% means no effect; nearly all actives have a fitted effect of over 55% in size
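Image-based DNA-content assay: after two days of treatment, nuclei were labelled with the DNA dye Hoechst and imaged, and hits were compounds raising the count of nuclei showing high fluorescence intensity.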
Active calls of the source: *; i = inactive; u = inconclusive; x = not tested or not shown; ! = not confirmed by another sample; [ ] = another dose, or the depositor's remark. Calls follow the shape of the dose curve; as a rule, active = well fitted curve in the direction sought with a large enough effect; inconclusive = small, poorly fitted or top-dose-only effect, or another doubt; inactive = no such curve, though single readings can be large; an effect the other way counts as inactive or inconclusive. Potency is read from the fitted curve at half-maximal effect.

SMILES | MCF10A rerep | KB-V1 cytotox | KB-3-1 tox | ELG1 DNA repair | SW480 rerep
COc1ccc(Cn2c(O)c(C=Nc3ccc(OC)cc3)c3ccccc3c2=O)cc1 | -3% | i | i | -20% | -2%
OC(CN1C=CCc2ccccc21)c1ccc(Cl)cc1Cl (configuration not stated) | x | u | i | x | x
CN(C)CCC(c1ccccc1)c1ccccn1 (configuration not stated) | -14% | i | i | u | 11%
COc1cc(-c2nnc(CSc3nnc(N)s3)o2)cc(OC)c1OC | 2% | i | i | 4% | -3%
O=C(O)c1ccc(NC(=O)c2cc(S(=O)(=O)N3CCCCC3)c(Cl)cc2Cl)cc1 | x | i | i | x | x
COCCN1C=C(C(=O)OC)C(c2ccc3c(c2)OCO3)C(C(=O)OC)=C1 | -21% | u | i | 6% | 0%
COc1cc(OC)cc(-c2cc3nc(C)c(CCC(=O)NC(C)CCc4ccco4)c(C)n3n2)c1 (configuration not stated) | u | i | i | 13µM* | -3%
COC(C(=O)Nc1ccc(S(=O)(=O)Nc2ccc(F)cc2)cc1)c1ccccc1 (configuration not stated) | 3% | i | i | -6% | u
COc1ccccc1N(CC(=O)N1CCCCC1C)S(=O)(=O)c1ccc(Cl)cc1 (configuration not stated) | x | i | i | x | x
CCOc1ccc(NC(=O)c2sc3nc(C)nc(N4CCOCC4)c3c2C)cc1 | u | u | i | 13µM* | 10%
Cc1ccc(NC(=O)[C@@H](C)NC(=O)[C@@H]2Cc3ccccc3CN2)cc1 | -3% | i | i | 18% | 1%
CCOc1c2c(c(-c3ccc4c(c3)OCO4)c3cc(OC)c(OC)cc13)C(=O)OC2 | x | u | 1.3µM* | x | x
CCOC(=O)N1CCN(CC(=O)Nc2nccs2)CC1 | x | i | i | x | x
Cc1ccc(/C=N/N2CCOCC2)s1 | 0% | i | i | u | -18%
Brc1ccc(-c2nn3c(-c4ccco4)nnc3s2)o1 | 0% | 16µM* | u | -9% | -6%
COc1cc(C2C(C#N)=C(N)Oc3cc(N(C)C)ccc32)cc2c1OCO2 (configuration not stated) | u | 0.016µM* | 0.82µM* | 11% | -3%
O=[N+]([O-])c1ccc(NC(=S)NCCc2ccc(F)cc2)cc1 | 10µM* | i | u | u | u
Cc1cc(C(=O)COC(=O)c2ccc(O)cc2O)c(C)n1-c1ccc(OC(F)F)cc1 | u | u | 16µM* | -10% | 0%
COc1ccc(CN(C)C(C)C(=O)Nc2ccc([N+](=O)[O-])cc2Cl)cc1OC (configuration not stated) | 18% | 5.2µM* | i | 9.2µM* | u
COC(=O)c1c(N(S(C)(=O)=O)S(C)(=O)=O)sc2c1CCN(c1ncc(C(F)(F)F)cc1Cl)C2 | u | i | i | -4% | -1%
COc1ccc(-n2c(-c3ccccc3)nnc2-c2ccc(Cl)cc2)cc1 | -9% | i | i | 2% | -9%
CCOC(=O)C1=C(C)N=c2s/c(=C\c3ccc(OCC(=O)O)cc3)c(=O)n2C1c1ccc(Cl)cc1 (configuration not stated) | 18µM* | i | i | -5% | -56%[1.84 µM]
COc1ccccc1CNC(=O)C(NS(=O)(=O)c1cccc2nsnc12)C(C)C (configuration not stated) | 1% | i | i | -5% | -6%
COc1cccc(-n2nnc3c(=O)n(Cc4ccc(C)cc4)cnc32)c1 | 14% | u | i | -1% | 0%
O=C1NC(=S)SC1=Cc1ccc(Cl)cc1 | 9.2µM* | i | i | x | u
SMILES | MCF10A rerep | KB-V1 cytotox | KB-3-1 tox | ELG1 DNA repair | SW480 rerep
CC(=O)c1c(C)nc2sc3c(=N)n(N)cnc3c2c1-c1ccc(Cl)cc1 | 10% | 18µM* | u | u | -71%
COc1cc(NC(=O)CSc2nc3nc(C)c(Cc4ccccc4Cl)c(C)n3n2)cc(OC)c1 | x | i | i | x | x
Cc1nnc(NC(=O)CSc2nnc(CCc3nc4ccccc4[nH]3)n2C)s1 | -5% | i | i | 0% | 0%
CCOC(=O)c1c(-c2ccc(OC)cc2)csc1NC(=O)CSc1nnc(C)c(=O)[nH]1 | u | i | i | -1% | -1%
CCOc1ccc(NC(=O)CSc2nc(=O)n(Cc3cccnc3)c3c2CCC3)cc1 | 3% | i | i | 14% | -5%
CC(C)(C)NCCC(O)c1cc(C(F)(F)F)nc2c(C(F)(F)F)cccc12 (configuration not stated) | 18% | 21µM* | u | x | u
Cc1ccc(C)n1-c1nnc(N2CCCC(C(=O)NCc3ccc(F)cc3)C2)s1 (configuration not stated) | x | i | i | x | x
CC1(C)C(=O)Nc2ccccc2N1C(=O)COC(=O)c1cc(S(C)(=O)=O)ccc1Cl | 7% | i | i | 16% | -8%
O=c1cccccc1NCc1ccccc1 | 1% | i | i | 0% | -28%
CCCCCCCCCCCCCCCC[n+]1ccc(C)cc1 | x | u | 1.6µM* | x | x
COc1ccc(-c2n[nH]c(C)c2-c2cnn(-c3ccccc3)c2)c(O)c1C | u | u | u | u | 15µM*
O=C(Nc1ccc(F)cc1)C(Sc1nc2ccccc2[nH]1)c1ccccc1 (configuration not stated) | 12µM* | u | u | -2% | u
COc1ccc(C(=O)Cn2c(C(C)=O)nc3ccccc32)cc1 | 13% | 3.3µM* | u | x | 3%
CC(=O)N(O)c1ccc(/C=C2\C=Cc3ccccc32)cc1 | x | u | i | x | x
Cn1nnnc1Sc1ncnc2scc(-c3cccs3)c12 | 10µM* | u | u | u | u
CCCCC(=O)N1CCCC(c2nc(-c3cccc(OC)c3)no2)C1 (configuration not stated) | -2% | i | i | u | -3%
CC[C@]12c3[nH]c4ccccc4c3CCN1C(=O)C(CC(=O)NCCCOC)C[C@@H]2C(=O)N1CCN(C(=O)c2ccco2)CC1 (some centres not stated) | 2% | i | i | 7% | -20%
O=c1[nH]c2cc3c(cc2cc1CN(Cc1cccnc1)C(=S)NCc1ccco1)OCO3 | -1% | i | i | 12µM* | -4%
CCCCN(C(=O)CSc1nnnn1C)C1CCS(=O)(=O)C1 (configuration not stated) | -4% | i | i | 29% | -6%
COc1ccc(C2Nc3ccccc3C(=O)N2Cc2ccccc2)cc1COc1ccccc1F (configuration not stated) | x | i | i | x | x
CCCC(=O)N(c1ccc2oc(C)c(C(C)=O)c2c1)S(=O)(=O)c1ccc(CC)cc1 | x | 2.9µM* | 3.7µM* | x | x
N#CCc1ccc(NC(=O)c2ccc(S(=O)(=O)N3CCCC3)cc2)cc1 | 30% | i | i | 21µM* | -8%
CCOC(=O)c1cnc2ccc(OC)cc2c1NCc1ccccc1 | 11% | 3.7µM* | i | -29% | -7%

Screens from PubChem.
